Rows were chosen to be rich in hits. Some 4.8% of all compounds tested hit in one or more screens of this group.
hgDAF12 agonist = H. glycines DAF-12 receptor agonists, primary screen, cell-based, luminescence, HEK293, GAL4 fusion, UAS-luciferase | Nuclear hormone receptor DAF-12 (Heterodera glycines), GAL4 fusion | HEK293 GAL4-hgDAF12 UAS-luciferase reporter, agonist luminescence; normalized to butyrate control | 370,000 compounds, 1.8% hits | activation, % at 6.8 µM;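 active = activation above a cutoff set at the mean of all screened compounds plus 3 SD, cut at about 10% in these data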;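 note: 0% = DMSO wells and 100% = sodium butyrate wells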
hcDAF-12 act = H. contortus DAF-12 nuclear receptor activators, primary screen, cell-based, luminescence, HEK293, lit1-tk-luc reporter; HEK293 hcDAF-12 lit1-tk-luc reporter; 0% DMSO, 100% Δ7-dafachronic acid; activation, % at 6.8 µM; 370,000 compounds, 1.4% hits;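 active = activation above the mean of all tested compounds plus 3 SD, cut at about 5.5% in these data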;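 note: 100% = response to 3 µM Δ7-dafachronic acid high control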
DAX1 inh-1 = DAX1 (NR0B1) inhibitors, primary screen, cell-based, HEK293, Gal4-DAX1, luciferase luminescence; Nuclear receptor subfamily 0 group B member 1 (Homo sapiens), P51843; HEK293 Gal4-DAX1 luciferase reporter; inhibition, % at 6.75 µM; 340,000 compounds, 0.99% hits; AID 504766, 2011;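 active = inhibition above the mean over all tested compounds plus 3 SD, cut at about 4.2% in these data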;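 note: 0% = DAX1-transfected cells with DMSO and 100% = empty-vector control cells with DMSO; inhibition shows as a rise in luminescence from relieved DAX1 repression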
Target sequence (P51843 207-470 limits assumed): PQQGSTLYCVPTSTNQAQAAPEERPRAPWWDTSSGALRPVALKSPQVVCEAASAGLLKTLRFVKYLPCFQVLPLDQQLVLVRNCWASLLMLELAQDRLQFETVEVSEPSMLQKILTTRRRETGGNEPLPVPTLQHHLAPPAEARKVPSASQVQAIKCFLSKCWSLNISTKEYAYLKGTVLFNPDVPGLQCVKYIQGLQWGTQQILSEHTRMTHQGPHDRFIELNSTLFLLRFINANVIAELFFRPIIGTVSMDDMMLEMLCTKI
DAX1 inh-2 = DAX1 (NR0B1) inhibitors on StAR promoter, primary screen, cell-based, luminescence, SF-1 (NR5A1), full-length DAX-1; HEK293T StAR-luciferase reporter, SF-1/DAX-1 repression relief; inhibition, % at 6.8 µM; 370,000 compounds, 1.1% hits; AID 652010, 2013;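 active = inhibition above the mean over all tested compounds plus 3 SD, cut at about 3.6% in these data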;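 note: 0% = DAX-1 cells with DMSO and 100% = cells lacking DAX-1 with DMSO; higher inhibition means more luminescence from relief of DAX-1 repression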
ssDAF-12 act = S. stercoralis DAF-12 nuclear receptor activators, primary screen, cell-based, luminescence, HEK293, GRIP1 co-expression, lit1-tk-luc. AID 652126, 2013. 370,000 compounds, 1% hits. activation, % at 6.8 µM. Nuclear hormone receptor DAF-12 (Strongyloides stercoralis). HEK293 ssDAF-12/GRIP1 lit1-tk-luc reporter; % of 3 µM dafachronic acid response;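 active = activation above the mean over all tested compounds plus 3 SD, cut at about 0.9% in these data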;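 note: 0% = DMSO-only wells and 100% = 3 µM delta7-dafachronic acid wells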
SMARCA2 act = SMARCA2 (BRM) function activators, primary screen, cell-based, luminescence, high throughput. MG213 cells, MMTV-luciferase reporter, dexamethasone, overnight. activation, % at 9.1 µM. 370,000 compounds, 1% hits. AID 652017, 2013; in the data active = activation above about 7.8%;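 note: 0% = vehicle wells and 100% = reference activator wells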
Starred values were filed as active, the others as inactive; x = not tested or not shown.

SMILES	hgDAF12 agonist	hcDAF-12 act	DAX1 inh-1	DAX1 inh-2	ssDAF-12 act	SMARCA2 act
O=C(COc1ncnc2ccccc12)c1ccc(Cl)cc1	11.1*	1.5	0.2	1.9	-0.9	7.8*
COCCn1c(SCC(=O)NCCc2ccccc2)nc2c([nH]c3ccccc32)c1=O	x	x	0.0	x	x	x
O=C(COC(=O)c1ccco1)Nc1ccc2[nH]c(=O)[nH]c2c1	-3.2	3.1	0.6	1.0	-1.6	-1.5
CCOC(=O)C1CCN(C(=O)c2cc3c(=O)n4cccc(C)c4nc3s2)CC1	0.6	6.5*	-0.6	0.4	0.4	1.1
COc1ccc2sc(NC(C)=O)nc2c1	11.3*	1.9	2.3	3.3	-0.4	2.1
COc1ccc(NC(=O)C(NC(C)=O)C(=O)NCc2ccccc2)cc1 (centres undefined)	-1.1	-0.6	0.7	0.5	-0.7	2.2
Cc1ccc(OCc2cc(C(=O)N(C)C3CCCc4ccccc43)no2)cc1C (centres undefined)	11.2*	5.8*	2.2	0.8	-0.5	-0.6
O=C(O)c1cc(S(=O)(=O)Nc2ccc3cn[nH]c3c2)ccc1O	4.4	4.6	0.7	-0.3	1.0*	0.8
CCCCS(=O)(=O)N1C2=NC(C(=O)OCC)=C(C(=O)OCC)C3N(Cc4ccc(C#N)cc4)c4ccccc4[C@]23C[C@H]1C(=O)OC (some centres undefined)	-2.4	-1.7	x	-2.0	-1.3	2.7
O=C(CN1C(=O)CCC1=O)Nc1nc(-c2ccccn2)cs1	0.5	-0.5	1.0	1.0	-0.8	-1.6
CC1CCN(c2ccc(NC(=O)c3cccnc3Cl)cc2)CC1	11.5*	0.3	1.9	0.9	-1.1	1.0
O=C(c1nn2c(C(F)(F)F)cc(-c3ccccc3)nc2c1Cl)N1CCOCC1	-0.8	-2.4	-1.1	-1.0	-1.1	1.3
C/C(=N\NC(=O)c1c[nH]c2ccccc12)c1ccco1	4.4	5.9*	0.4	2.0	0.2	5.3
COC(=O)/C(=C\C(=O)c1ccccc1)Nc1ccc(OC)cc1	3.4	2.4	2.1	1.0	-0.1	4.3
O=C(NCc1ccco1)/C(=C\C=C\c1ccccc1)NC(=O)c1ccco1	-2.7	-0.8	7.4*	-0.3	-0.7	-3.0
O=C(NC(Cc1c[nH]c2ccccc12)c1nnc2n1CCCCC2)c1ccccc1 (centres undefined)	1.6	-2.0	0.1	0.2	-1.3	0.6
CC(=O)N1N=C(c2ccccc2)CC1c1cccs1 (centres undefined)	0.4	-2.6	0.8	-0.3	-0.9	-2.5
CCOc1cc(S(=O)(=O)n2cnc(C)c2)ccc1Cl	-2.0	-0.1	4.5*	-0.5	-1.0	1.1
Cc1ccc(C(=O)NC2CCCCN(Cc3cccc(Cl)c3)C2=O)c(C)c1 (centres undefined)	2.5	-2.2	x	-0.6	-1.0	-0.7
COc1ccc(Cn2nnnc2CN2CCC(O)(c3ccc(F)cc3)CC2)cc1	1.1	-1.2	-0.2	0.3	-1.5	5.5
Cc1sc(NC(=S)Nc2ccc(F)cc2)c(C(N)=O)c1C	0.8	2.2	0.0	-0.3	-1.0	-3.3
O=[N+]([O-])c1ccc(C(O)CSC(=S)N2CCCCC2)cc1 (centres undefined)	6.6	0.5	5.4*	0.2	-0.3	3.9
Cc1ccc(N2N=C(c3ccc(F)cc3)CC2c2ccco2)cc1 (centres undefined)	-1.8	0.7	5.1*	-0.1	-1.4	2.3
O=C(NC(Cc1c[nH]c2ccccc12)C(=O)O)c1cccc(S(=O)(=O)N2CCCCC2)c1 (centres undefined)	1.4	5.7*	-0.2	-0.2	-0.5	-1.5
O=C(NC1CCCC1)C1c2ccccc2OCC(=O)N1Cc1ccccn1 (centres undefined)	0.0	-1.1	x	-1.4	-1.2	3.5
Cc1cccc(C)c1NC(=O)c1cnccn1	-1.1	-2.0	0.5	0.3	1.0*	-0.7

From PubChem
